# Source: PubChem BioAssay
# HEK293 tox: cytotoxic compounds in HEK 293 cells; HEK 293 viability, ATP luminescence (CellTiter-Glo), 48-72 h; Potency, µM (titrated, usually from 115 µM), for the others: at the highest dose activity change, negative = cytotoxicity, usual class: inhibitors; 6.6% of 94,000 active; note: % is set by controls: 0 for no effect and ±100 for the full control effect; nearly all actives have a fitted effect of over 60% in size
#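 ATP-coupled CellTiter-Glo luminescence served as viability read-out, recorded 10 min after reagent addition at room temperature. HEK 293 cells, 250 cells/well, had been incubated with pintool-transferred compound for 48 or 72 hr at 37 degree Celsius.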
# FLuc inh: Photinus pyralis luciferase inhibition; purified P. pyralis luciferase, luminescence, biochemical; 2.5% of 76,000 active; Potency, µM (series often up to 115 µM), actives largely listed as inhibitors; AID 1347043; note: % is set by controls: 0 for no effect and ±100 for the full control effect; nearly all actives have a fitted effect of over 65% in size
#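 Luminescence read by CCD imager after adding enzyme (10nM final) to wells holding compound, titrated in qHTS. Substrates 10uM each D-luciferin and ATP; buffer 50mM Tris acetate pH 7.5, 10mM Mg acetate, Tween-20, BSA.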
# NPR1 antag: blocks ANP-stimulated signaling of human Npr1 receptor; P16066; HEK293 hNpr1 GloSensor cGMP, ANP-stimulated luminescence; Potency, µM (series often up to 46.3 µM), without a hit: top-dose activity change, negative = inhibition, most hits filed as inhibitors; 1.6% of 76,000 active; AID 1347048; calls by dose curve; note: % is set by controls: 0 for no effect and ±100 for the full control effect; nearly all actives have a fitted effect of over 60% in size
#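 HEK293 cells stably expressing human Npr1 and cGMP GloSensor pGS-40F, loaded 2 h with 2% GloSensor reagent, given compound 30 min at room temperature. Luminescence read before and 20 min after 0.1 nM hNppA.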
# NIH3T3 tox: NIH 3T3 cell cytotoxicity; Potency, µM (doses to about 96.7 µM), for inactives: at the top dose activity change, negative = cytotoxicity, actives largely listed as inhibitors; AID 1345082; NIH 3T3 viability, CellTiter-Glo ATP luminescence, 48-72 h; 4.3% of 94,000 active; note: % is set by controls: 0 for no effect and ±100 for the full control effect; nearly all actives have a fitted effect of over 55% in size
#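 ATP-dependent luminescence (CellTiter-Glo) served as the viability signal for NIH 3T3 cells treated with compound for 48 or 72 hr at 37 °C.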
# NPR1 antag cnf: hNpr1 antagonism, confirmation assay; shares compounds with NPR1 antag; HEK293 hNpr1 cGMP GloSensor luminescence, ANP-stimulated; Potency, µM (top dose mostly 57.6 µM), without a hit: at the highest dose activity change, negative = inhibition, actives largely listed as inhibitors; 76% of 1,400 active; AID 1347044; calls by dose curve; note: nearly all actives have a fitted effect of over 70% in size
# NPR2 antag: antagonizes human Npr2, subtype selectivity check; 67% of 1,400 active; shares compounds with NPR1 antag; HEK293 hNpr2 GloSensor cGMP luminescence, CNP-stimulated; Potency, µM (titrated, usually from 57.6 µM), inactives show at the top dose activity change, negative = inhibition, hits mostly inhibitors; calls by dose curve; note: nearly all actives have a fitted effect of over 70% in size
# FLuc counter: FLuc enzyme inhibition, Npr1 counter-screen; purified FLuc enzyme, luminescence, Km substrate; Potency, µM (highest dose often 57.6 µM), for inactives: at the highest dose activity change, negative = inhibition, most hits filed as inhibitors; shares compounds with NPR1 antag; 0.7% of 1,400 active; note: 0% is about no effect
# GloSensor cGMP: control cell line activity, Npr1 antagonist counter-screen | shares compounds with NPR1 antag | HEK293 GloSensor cGMP, SNP-stimulated, luminescence | Potency, µM (highest dose often 57.6 µM), without a hit: at the highest dose activity change, negative = inhibition, actives largely listed as inhibitors | 69% of 1,400 active; calls by dose curve; note: % is set by controls: 0 for no effect and ±100 for the full control effect; nearly all actives have a fitted effect of over 70% in size
# Starred values were filed as active, the others as inactive; i = inactive; ? = inconclusive; . = no result given; [ ] = dose if it differs, or a comment. In the library only some 11% were active in any assay of this set; here they are far more common. Unless noted, calls come from the whole dose curve; as a rule, active = well fitted curve in the direction sought with a large enough effect; inconclusive = small, poorly fitted or top-dose-only effect, or another doubt; inactive = no such curve, though single readings can be large; an effect the other way counts as inactive or inconclusive. Potency is the fitted concentration of half-maximal effect.
SMILES,HEK293 tox,FLuc inh,NPR1 antag,NIH3T3 tox,NPR1 antag cnf,NPR2 antag,FLuc counter,GloSensor cGMP
O=C(Nc1ccc(-c2cccc(F)c2)cc1)C1CCCN(C(=O)c2ccncc2)C1 (stereo unspecified),14µM*,i,7.1µM*,?,14µM*,15µM*,-15%,11µM*
COCCn1ccc2c(C3=CCOCC3)nc(-c3ccc4c(c3)CNC4=O)cc21,?,?,-1%[70.6 µM],?,.,.,.,.
CC(=O)Nc1ccc(NC(=O)CN2C(=O)NC(c3ccccc3Cl)C3=C2COC3=O)cc1 (stereo unspecified),5%,?,-3%,-2%,.,.,.,.
COc1ccc(C(=O)N[C@H]2CO[C@H]3[C@@H]2OC[C@H]3OC(=O)Nc2ccccc2)cc1,63µM*,i,32µM*,?,40µM*,35µM*,-9%[86.2 µM],35µM*
O=C(NC[C@H]1COCc2nc3cc(F)ccc3n21)c1ccccc1,-9%[172 µM],i,4%[70.6 µM],-16%[138 µM],.,.,.,.
O=c1n(-c2ccncc2)nc2n1CCN(Cc1ccc(C(F)(F)F)cc1)C2,13µM*,i,16µM*,?,15µM*,17µM*,4%[86.2 µM],12µM*
CC(C)NC(=O)c1ccc2nnc(-c3cncc(Cl)c3)n2c1,i,.,.,-10%[138 µM],.,.,.,.
Cn1cccc1C(=O)N1CCCCCCNC(=O)[C@@H]2CCC[C@@H]21,?,i,7%,-12%,.,.,.,.
COc1cccc(C(=O)N2CCN(C(=O)c3ccc(-c4ccc(OC)nn4)cc3)CC2)c1,-4%,.,.,-14%,.,.,.,.
COc1ccc(NC(=O)Cn2c(N(C)Cc3ccccc3)nc(C)cc2=O)cc1,45µM*,i,11µM*,?,19µM*,?,-2%,15µM*
CCOC(=O)[C@@H]1CN(C(=O)c2cccc(C#N)c2)[C@H]2c3ccccc3O[C@@H]12,?,.,.,-32%,.,.,.,.
COc1ccc(-c2noc(CC3CCN(C(=O)c4cc(F)ccc4Cl)CC3)n2)cc1,?,i,10µM*,?,12µM*,14µM*,0%,11µM*
CCC(O)c1cc2n(n1)CCN(C(=O)c1ccc(-c3ccccc3)n1C)C2 (stereo unspecified),32µM*,i,16µM*,?,24µM*,24µM*,-2%,24µM*
Cc1ccc(CN2CCN(C(=O)c3ccc4c(c3)C(O)CCCCCN4C)CC2)cc1 (stereo unspecified),40µM*,i,11µM*,?,22µM*,19µM*,1%,17µM*
O=C(c1cc(-c2ccc(Cl)cc2)c2nncn2n1)N1CCOCC1,2%[172 µM],.,.,-7%[138 µM],.,.,.,.
COc1ccc(-c2noc(CC3CCN(C(=O)c4cc(Cl)ccc4OC)CC3)n2)cc1,32µM*,i,-29%,?,22µM*,24µM*,-5%,22µM*
Cc1nccc(N2CCC(Oc3cnc4c(ccn4CCN[S+](C)(=O)[O-])c3)CC2)n1,?,i,28µM*,?,31µM*,35µM*,-2%[86.2 µM],25µM*
CCc1nccn1CC(=O)NC(C)c1cnn(-c2ccccc2C)c1C (stereo unspecified),?,i,11µM*,?,?,?,-2%,?
O=C1c2c(nc(COc3ccc4c(c3)OCO4)n2Cc2ccccc2)NCCN1Cc1ccccc1F,35µM*,i,?,?,24µM*,?,4%,?
O=C(NCC1CC1)C1CCN(c2nccc(Nc3ccccc3F)n2)CC1,?,.,.,-29%,.,.,.,.
O=C1[C@@H]2C[C@@H](CN2CC2CC2)Oc2ccccc2N1Cc1cccnc1,?,i,-17%[70.6 µM],-23%[174 µM],.,.,.,.
COc1ccc(-c2cc(N3CCC(NC(=O)c4cccc(N(C)C)c4)C3)n[nH]2)cc1 (stereo unspecified),?,?,-19%,?,.,.,.,.
CC1=C[C@@H](CN2CCOCC2)[C@H](C(C)C)C[C@H]1Cc1nnc(-c2ccncc2)o1,?,i,?,?,?,-27%[86.2 µM],2%[86.2 µM],-16%[86.2 µM]
O=C1COc2ccc(OCc3cncs3)nc2CN1CCOc1ccccc1,?,i,32µM*,?,40µM*,31µM*,-2%[86.2 µM],?
O=C(O)COc1ccc(-c2nccc3c2C(=O)N(Cc2c[nH]c4ccccc24)CC(COc2ccccc2)O3)cc1 (stereo unspecified),4%,?,7%,?,.,.,.,.
COCCNC(=O)Cc1c[nH]c2ncc(-c3ccccc3C)cc12,?,i,-24%[70.6 µM],?,.,.,.,.
CC(C)Cn1c(=O)c(C(=O)N2CCN(C(=O)c3cccc(Cl)c3)CC2)nc2cccnc21,-2%,.,.,-28%,.,.,.,.
